# Laboratory results reported in PubChem BioAssay (NCI).
# “And” between values parts separate entries of the source, which are not always exact repeats. Identical values can stand only once. About 83,000 compounds went through this panel and 20% of them were active in at least one assay; those are over-represented in the sample as a whole.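 Testing used 96-well plates and a 48-hour single-concentration exposure. Example: -40 means 40% of the starting cells died.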 The source made the active and inactive calls.
# System: NCI-H226 lung
# Test: NCI-60 one-dose screen, 48 h (100 = growth as untreated, 0 = no growth, -100 = all killed)
# Details: 0.01 µM
# Description: Growth inhibition of the NCI-H226 human Non-Small Cell Lung tumor cell line is measured as a screen for anti-cancer activity. Cells are grown in 96 well plates and exposed to the test compound for 48 hours. Compounds are tested at a single concentration, which is 10^-5 M for most compounds. The reported endpoint is percent growth (GI% or GIPRCNT), where numbers from 0 - 100% represent growth inhibition, and numbers from -100% - 0 represent cell death. For example, a value of 40 represents 60% growth inhibition. A value of 0 means no net growth occurred over the course of the experiment. A value of -40 indicates 40% of cells at the beginning of the experiment died by the end of the experiment. A value of -100 means all cells are dead at the end of the experiment.
# NCI-60 Human Tumor Cell Lines Screen was performed using the standard one-dose NCI protocol, which is described in more detail at https://dtp.cancer.gov/discovery_development/nci-60/default.htm.
# Compounds with GIPRCNT values below 10 were considered active. Activity score was based on GIPRCNT using the following formula: […]
# Score is 0 for GIPRCNT values of 100 or above, 50 for GIPRCNT values of 0, and 100 for GIPRCNT values of -100.
row,Structure (SMILES),growth
1,CC(=O)O[C@H]1C(=O)[C@@]2(C)[C@H]([C@H](OC(=O)c3ccccc3)[C@]3(O)C[C@H](OC(=O)[C@H](O)[C@@H](NC(=O)c4ccccc4)c4ccccc4)C(C)=C1C3(C)C)[C@]1(OC(C)=O)CO[C@@H]1C[C@@H]2O,67.6% (inactive)

# Same assay, conditions: 2.5 µM
row,Structure (SMILES),growth
1,CC(=O)O[C@H]1C(=O)[C@@]2(C)[C@H]([C@H](OC(=O)c3ccccc3)[C@]3(O)C[C@H](OC(=O)[C@H](O)[C@@H](NC(=O)c4ccccc4)c4ccccc4)C(C)=C1C3(C)C)[C@]1(OC(C)=O)CO[C@@H]1C[C@@H]2O,27.4% (inactive)

# Same assay, conditions: 5 µM
row,Structure (SMILES),growth
1,CC(=O)O[C@H]1C(=O)[C@@]2(C)[C@H]([C@H](OC(=O)c3ccccc3)[C@]3(O)C[C@H](OC(=O)[C@H](O)[C@@H](NC(=O)c4ccccc4)c4ccccc4)C(C)=C1C3(C)C)[C@]1(OC(C)=O)CO[C@@H]1C[C@@H]2O,32.1% (inactive)

# Same assay, conditions: 10 µM
row,Structure (SMILES),growth
1,CC(=O)O[C@H]1C(=O)[C@@]2(C)[C@H]([C@H](OC(=O)c3ccccc3)[C@]3(O)C[C@H](OC(=O)[C@H](O)[C@@H](NC(=O)c4ccccc4)c4ccccc4)C(C)=C1C3(C)C)[C@]1(OC(C)=O)CO[C@@H]1C[C@@H]2O,77.4% (inactive) and 31% (inactive)
2,CC[C@@]1(OC(=O)CN(C)C)C(=O)OCc2c1cc1n(c2=O)Cc2cc3c(N)cccc3nc2-1,-13.4% (active)
3,COc1ccc2c(c1)[nH]c1c(/C=C/c3ccccc3)nccc12,73% (inactive)
4,O=[N+]([O-])c1cc(S(=O)(=O)Nc2ccccc2)ccc1Cl,99% (inactive)
5,Cc1cc(Cl)ccc1NC(=O)/C(Cl)=C1/Sc2ccccc2NC1=O,90.3% (inactive)
6,Cn1c2nc3ccccc3c-2nc2ccccc21,104% (inactive)
7,CC1CCC2(C(=O)O)CCC3(C)C(=CCC4C5(C)CC(O)C(O)C(C)(CO)C5C(O)CC43C)C2C1C (stereo not given),115% (inactive)
8,O=C1C(Cl)=C(Cl)C(Cl)(Cl)C(Cl)C1(Cl)Cl (stereo not given),105% (inactive)
9,COc1cc(N)ccc1Nc1c2ccccc2nc2ccccc12,73.3% (inactive)
10,CCOC(=O)[C@]1(Br)CC[C@@]1(Br)C(=O)OCC,91.8% (inactive)
11,NCc1c(O)ccc2ccccc12,96.2% (inactive)
12,O=C(O)c1ccccc1.[Ag],104% (inactive)
13,CCC(=O)Oc1ccc(/C=N/NC(N)=S)nc1,79.1% (inactive)
14,CN(C)CCNc1cccc2sc3ccc(O)cc3c(=O)c12,74% (inactive)
15,O=C1C=CC(=O)N1c1ccc(N2C(=O)C=CC2=O)cc1,84.8% (inactive)
16,Cc1cc(N=C2C=CC(=[N+](C)C)C=C2)c(N)cc1N,97.9% (inactive)
17,C=C1N(C)c2ccc(Cl)cc2C1(C)C,67.6% (inactive)
18,COc1ccc2oc(-c3ccc(Cl)cc3)c(N3CCN(C)CC3)c2c1,91% (inactive)

row,Structure (SMILES),growth
1,CN(CC(=O)O)c1ccc(/C=C/c2ccnc3ccccc23)cc1,60.8% (inactive)
2,Cn1ncc2cc3c(Nc4ccc(Cl)cc4)cccc3nc21,94.4% (inactive)
3,O=C1c2cccc3cc([N+](=O)[O-])cc(c23)C(=O)N1CCN1CCCC1,-62.2% (active)
4,O=C(NC(=S)Nc1ccccn1)c1ccccc1,91.1% (inactive)
5,S=P(N1CC1)(N1CC1)N1CC1,102% (inactive) and 80.4% (inactive)
6,N#C/C(=C/N1C(=O)/C(=C/c2ccc([N+](=O)[O-])cc2)SC1=S)c1nc2ccccc2s1,63.8% (inactive)
7,COc1cccc(C(c2cc3c(cc2O)OCO3)N2CCOCC2)c1OC (stereo not given),99.6% (inactive)
8,O=S(=O)(c1cc(Cl)ccc1O)c1cc(Cl)ccc1O,78.1% (inactive)
9,COc1ccc(N)c2c1C(=O)c1ccccc1C2=O,93.5% (inactive)
10,O=C1c2ccccc2CCC1(Br)Br,27.1% (inactive)
11,Nc1nc(N)c2cc(Sc3ccc4ccccc4c3)ccc2n1,57.7% (inactive)
12,O=Nc1ccc(Nc2ccccc2)cc1,92.8% (inactive)
13,Cc1cc(O)c2c(c1O)C(=O)C13C(=C2O)C(=O)C2C(O)C1C1C(O)C3C(=O)C3=C(O)c4c(O)cc(C)c(O)c4C(=O)C321 (stereo not given),-2.71% (active)
14,CN(C)c1ccc(/C=C/c2ccnc3ccccc23)cc1N,53% (inactive)
15,Cc1c(-c2ccccc2)[nH]c2ccccc12,95.3% (inactive)
16,N#CC(=C1C=CC(=NO)C=C1)c1ccccc1,44.5% (inactive)
17,O=C(CNS(=O)(=O)Cc1ccccc1)NNc1ccccc1,72.9% (inactive)
18,S=C1SCN(CCc2ccccc2)CN1CCc1ccccc1,99.4% (inactive)

# Same assay, conditions: 100 µM
row,Structure (SMILES),growth
1,S=P(N1CC1)(N1CC1)N1CC1,62.4% (inactive)
